Data published in the supplement of paper PMC11732987, “Enantioselective OTUD7B fragment discovery through chemoproteomics screening and high-throughput optimisation” (Communications Chemistry, 2025).

Key:
Assay in all cases: log2 ratio of Biotin-Ahx-Ub-VS probe labelling (fragment/DMSO); higher = less target engagement (more negative = stronger competition), active = hit call of the paper (q ≤ 0.05, log2 ratio ≤ -1)
Details in all cases: compound concentration: 200 uM; treatment time: 3 h
USP34 = USP34 (UniProt Q70CQ2)
Method in brief: (§1)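 Labelled DUBs from HEK293T lysate were NeutrAvidin-enriched, digested with LysC and trypsin, and run by diaPASEF LC-MS/MS. Before that, each 495 µg sample in Tris/CHAPS/IGEPAL buffer with protease inhibitors was treated in triplicate with fragment at 200 µM or vehicle for 3 h, then with Biotin-Ahx-Ub-VS at 0.5 µM final for 1 h. Values are average log2 ratios of fragment over vehicle by unpaired t-test, based on global-median-normalised Spectronaut label-free quantities from proteins with ≥2 unique peptides.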

USP36 = target: T1, USP36 (UniProt Q9P275)
T1 sequence (whole entry): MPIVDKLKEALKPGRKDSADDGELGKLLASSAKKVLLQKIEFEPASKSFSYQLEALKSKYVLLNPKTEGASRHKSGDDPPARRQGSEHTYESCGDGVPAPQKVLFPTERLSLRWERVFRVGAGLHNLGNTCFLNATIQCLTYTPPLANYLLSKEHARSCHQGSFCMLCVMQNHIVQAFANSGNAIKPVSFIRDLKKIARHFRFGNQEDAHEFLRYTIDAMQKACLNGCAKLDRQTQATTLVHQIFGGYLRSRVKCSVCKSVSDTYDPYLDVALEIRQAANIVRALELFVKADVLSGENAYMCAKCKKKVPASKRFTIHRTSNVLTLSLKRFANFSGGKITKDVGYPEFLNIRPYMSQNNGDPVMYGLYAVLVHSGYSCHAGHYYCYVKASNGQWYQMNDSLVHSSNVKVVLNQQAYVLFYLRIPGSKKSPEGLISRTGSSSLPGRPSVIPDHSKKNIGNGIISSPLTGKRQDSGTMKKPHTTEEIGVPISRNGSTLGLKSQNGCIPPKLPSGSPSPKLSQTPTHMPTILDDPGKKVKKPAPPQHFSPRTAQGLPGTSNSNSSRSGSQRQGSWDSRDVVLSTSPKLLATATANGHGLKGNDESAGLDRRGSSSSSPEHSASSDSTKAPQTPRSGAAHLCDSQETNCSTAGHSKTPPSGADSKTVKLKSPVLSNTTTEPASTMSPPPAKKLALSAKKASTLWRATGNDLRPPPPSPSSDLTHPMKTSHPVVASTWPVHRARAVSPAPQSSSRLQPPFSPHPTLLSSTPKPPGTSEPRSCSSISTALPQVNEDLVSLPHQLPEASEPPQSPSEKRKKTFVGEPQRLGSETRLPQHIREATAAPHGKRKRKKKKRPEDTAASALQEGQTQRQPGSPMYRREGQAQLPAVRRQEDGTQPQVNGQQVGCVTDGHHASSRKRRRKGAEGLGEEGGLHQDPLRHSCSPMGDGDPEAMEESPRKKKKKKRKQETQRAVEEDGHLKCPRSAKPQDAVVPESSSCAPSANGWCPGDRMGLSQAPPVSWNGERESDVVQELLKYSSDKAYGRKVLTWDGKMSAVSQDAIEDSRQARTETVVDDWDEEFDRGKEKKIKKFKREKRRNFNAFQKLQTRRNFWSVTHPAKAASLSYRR
Method in brief: as §1

USP38 = target: T2, USP38 (UniProt Q8NB14)
T2 sequence (whole entry): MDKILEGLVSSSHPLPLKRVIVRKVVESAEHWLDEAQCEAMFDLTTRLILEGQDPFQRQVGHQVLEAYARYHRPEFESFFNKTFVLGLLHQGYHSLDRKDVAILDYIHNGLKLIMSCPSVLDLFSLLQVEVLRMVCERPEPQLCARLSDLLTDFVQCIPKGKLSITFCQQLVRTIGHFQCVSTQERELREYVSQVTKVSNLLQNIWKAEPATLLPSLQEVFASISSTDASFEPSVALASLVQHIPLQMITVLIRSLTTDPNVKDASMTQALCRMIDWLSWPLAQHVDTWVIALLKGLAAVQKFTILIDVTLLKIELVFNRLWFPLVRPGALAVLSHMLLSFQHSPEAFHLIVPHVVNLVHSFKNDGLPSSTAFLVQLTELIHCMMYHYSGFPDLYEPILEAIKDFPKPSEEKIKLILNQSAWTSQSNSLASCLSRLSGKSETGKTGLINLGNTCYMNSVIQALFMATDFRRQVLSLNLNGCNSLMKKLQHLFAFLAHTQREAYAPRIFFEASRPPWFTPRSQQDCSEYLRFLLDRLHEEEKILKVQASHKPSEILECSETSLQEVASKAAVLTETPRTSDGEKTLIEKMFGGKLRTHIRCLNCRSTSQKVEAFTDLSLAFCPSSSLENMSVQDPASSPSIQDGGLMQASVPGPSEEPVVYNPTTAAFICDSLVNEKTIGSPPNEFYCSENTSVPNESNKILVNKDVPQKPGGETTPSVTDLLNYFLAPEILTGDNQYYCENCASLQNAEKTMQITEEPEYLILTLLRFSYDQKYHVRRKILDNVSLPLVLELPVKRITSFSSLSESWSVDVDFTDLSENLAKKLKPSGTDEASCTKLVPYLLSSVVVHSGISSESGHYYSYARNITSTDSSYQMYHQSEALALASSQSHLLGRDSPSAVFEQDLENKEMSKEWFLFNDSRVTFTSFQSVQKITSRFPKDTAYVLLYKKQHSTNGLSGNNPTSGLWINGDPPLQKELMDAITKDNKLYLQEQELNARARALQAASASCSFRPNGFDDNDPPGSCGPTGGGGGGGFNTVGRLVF
Method in brief: as §1

USP39 = target: T3, USP39 (UniProt Q53GS9)
T3 sequence (whole entry): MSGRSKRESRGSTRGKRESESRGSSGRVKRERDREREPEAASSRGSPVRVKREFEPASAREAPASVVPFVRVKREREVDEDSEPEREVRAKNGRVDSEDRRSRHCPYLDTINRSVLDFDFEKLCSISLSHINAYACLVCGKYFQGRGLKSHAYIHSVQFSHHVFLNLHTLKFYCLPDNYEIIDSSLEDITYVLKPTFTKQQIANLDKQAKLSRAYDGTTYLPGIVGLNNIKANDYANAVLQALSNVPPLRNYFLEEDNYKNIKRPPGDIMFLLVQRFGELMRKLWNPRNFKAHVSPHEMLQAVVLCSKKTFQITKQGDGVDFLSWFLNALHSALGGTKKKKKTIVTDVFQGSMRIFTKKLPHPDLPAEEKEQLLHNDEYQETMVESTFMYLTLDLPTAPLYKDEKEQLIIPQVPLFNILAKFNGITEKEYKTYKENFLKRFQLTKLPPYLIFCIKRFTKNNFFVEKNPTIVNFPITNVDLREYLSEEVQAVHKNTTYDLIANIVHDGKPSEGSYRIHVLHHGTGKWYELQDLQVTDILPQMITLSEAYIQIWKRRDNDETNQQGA
Method in brief: as §1

USP4 = target: T4, USP4 (UniProt Q13107)
T4 sequence (whole entry): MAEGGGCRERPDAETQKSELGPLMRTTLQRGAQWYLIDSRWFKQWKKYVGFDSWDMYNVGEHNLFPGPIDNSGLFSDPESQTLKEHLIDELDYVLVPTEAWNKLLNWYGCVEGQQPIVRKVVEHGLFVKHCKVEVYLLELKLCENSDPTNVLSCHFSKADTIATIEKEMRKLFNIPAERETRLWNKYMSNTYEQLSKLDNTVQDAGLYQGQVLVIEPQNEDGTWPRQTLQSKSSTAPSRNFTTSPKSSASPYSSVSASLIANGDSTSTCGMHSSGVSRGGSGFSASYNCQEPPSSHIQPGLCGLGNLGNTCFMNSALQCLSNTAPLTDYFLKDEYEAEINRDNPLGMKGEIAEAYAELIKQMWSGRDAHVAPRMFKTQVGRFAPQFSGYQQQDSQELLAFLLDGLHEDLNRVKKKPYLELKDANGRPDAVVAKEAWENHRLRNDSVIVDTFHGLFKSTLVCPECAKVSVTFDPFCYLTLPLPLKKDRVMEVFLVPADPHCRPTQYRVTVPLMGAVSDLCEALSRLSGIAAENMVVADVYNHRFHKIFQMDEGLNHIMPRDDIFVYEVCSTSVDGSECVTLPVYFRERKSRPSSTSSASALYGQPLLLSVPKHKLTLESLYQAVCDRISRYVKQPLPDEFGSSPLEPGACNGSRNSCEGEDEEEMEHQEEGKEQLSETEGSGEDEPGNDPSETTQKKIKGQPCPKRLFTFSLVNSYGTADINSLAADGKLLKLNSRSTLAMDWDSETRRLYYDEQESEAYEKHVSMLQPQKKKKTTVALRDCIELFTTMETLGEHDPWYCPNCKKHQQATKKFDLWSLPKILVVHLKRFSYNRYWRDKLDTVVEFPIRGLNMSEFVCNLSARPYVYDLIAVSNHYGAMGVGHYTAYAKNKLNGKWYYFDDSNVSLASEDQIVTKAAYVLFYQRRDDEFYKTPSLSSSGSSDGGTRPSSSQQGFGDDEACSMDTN
Method in brief: as §1

Measured: log2 ratio of Biotin-Ahx-Ub-VS probe labelling

Chain of USP34 (Q70CQ2 whole entry, the tested form may be a part): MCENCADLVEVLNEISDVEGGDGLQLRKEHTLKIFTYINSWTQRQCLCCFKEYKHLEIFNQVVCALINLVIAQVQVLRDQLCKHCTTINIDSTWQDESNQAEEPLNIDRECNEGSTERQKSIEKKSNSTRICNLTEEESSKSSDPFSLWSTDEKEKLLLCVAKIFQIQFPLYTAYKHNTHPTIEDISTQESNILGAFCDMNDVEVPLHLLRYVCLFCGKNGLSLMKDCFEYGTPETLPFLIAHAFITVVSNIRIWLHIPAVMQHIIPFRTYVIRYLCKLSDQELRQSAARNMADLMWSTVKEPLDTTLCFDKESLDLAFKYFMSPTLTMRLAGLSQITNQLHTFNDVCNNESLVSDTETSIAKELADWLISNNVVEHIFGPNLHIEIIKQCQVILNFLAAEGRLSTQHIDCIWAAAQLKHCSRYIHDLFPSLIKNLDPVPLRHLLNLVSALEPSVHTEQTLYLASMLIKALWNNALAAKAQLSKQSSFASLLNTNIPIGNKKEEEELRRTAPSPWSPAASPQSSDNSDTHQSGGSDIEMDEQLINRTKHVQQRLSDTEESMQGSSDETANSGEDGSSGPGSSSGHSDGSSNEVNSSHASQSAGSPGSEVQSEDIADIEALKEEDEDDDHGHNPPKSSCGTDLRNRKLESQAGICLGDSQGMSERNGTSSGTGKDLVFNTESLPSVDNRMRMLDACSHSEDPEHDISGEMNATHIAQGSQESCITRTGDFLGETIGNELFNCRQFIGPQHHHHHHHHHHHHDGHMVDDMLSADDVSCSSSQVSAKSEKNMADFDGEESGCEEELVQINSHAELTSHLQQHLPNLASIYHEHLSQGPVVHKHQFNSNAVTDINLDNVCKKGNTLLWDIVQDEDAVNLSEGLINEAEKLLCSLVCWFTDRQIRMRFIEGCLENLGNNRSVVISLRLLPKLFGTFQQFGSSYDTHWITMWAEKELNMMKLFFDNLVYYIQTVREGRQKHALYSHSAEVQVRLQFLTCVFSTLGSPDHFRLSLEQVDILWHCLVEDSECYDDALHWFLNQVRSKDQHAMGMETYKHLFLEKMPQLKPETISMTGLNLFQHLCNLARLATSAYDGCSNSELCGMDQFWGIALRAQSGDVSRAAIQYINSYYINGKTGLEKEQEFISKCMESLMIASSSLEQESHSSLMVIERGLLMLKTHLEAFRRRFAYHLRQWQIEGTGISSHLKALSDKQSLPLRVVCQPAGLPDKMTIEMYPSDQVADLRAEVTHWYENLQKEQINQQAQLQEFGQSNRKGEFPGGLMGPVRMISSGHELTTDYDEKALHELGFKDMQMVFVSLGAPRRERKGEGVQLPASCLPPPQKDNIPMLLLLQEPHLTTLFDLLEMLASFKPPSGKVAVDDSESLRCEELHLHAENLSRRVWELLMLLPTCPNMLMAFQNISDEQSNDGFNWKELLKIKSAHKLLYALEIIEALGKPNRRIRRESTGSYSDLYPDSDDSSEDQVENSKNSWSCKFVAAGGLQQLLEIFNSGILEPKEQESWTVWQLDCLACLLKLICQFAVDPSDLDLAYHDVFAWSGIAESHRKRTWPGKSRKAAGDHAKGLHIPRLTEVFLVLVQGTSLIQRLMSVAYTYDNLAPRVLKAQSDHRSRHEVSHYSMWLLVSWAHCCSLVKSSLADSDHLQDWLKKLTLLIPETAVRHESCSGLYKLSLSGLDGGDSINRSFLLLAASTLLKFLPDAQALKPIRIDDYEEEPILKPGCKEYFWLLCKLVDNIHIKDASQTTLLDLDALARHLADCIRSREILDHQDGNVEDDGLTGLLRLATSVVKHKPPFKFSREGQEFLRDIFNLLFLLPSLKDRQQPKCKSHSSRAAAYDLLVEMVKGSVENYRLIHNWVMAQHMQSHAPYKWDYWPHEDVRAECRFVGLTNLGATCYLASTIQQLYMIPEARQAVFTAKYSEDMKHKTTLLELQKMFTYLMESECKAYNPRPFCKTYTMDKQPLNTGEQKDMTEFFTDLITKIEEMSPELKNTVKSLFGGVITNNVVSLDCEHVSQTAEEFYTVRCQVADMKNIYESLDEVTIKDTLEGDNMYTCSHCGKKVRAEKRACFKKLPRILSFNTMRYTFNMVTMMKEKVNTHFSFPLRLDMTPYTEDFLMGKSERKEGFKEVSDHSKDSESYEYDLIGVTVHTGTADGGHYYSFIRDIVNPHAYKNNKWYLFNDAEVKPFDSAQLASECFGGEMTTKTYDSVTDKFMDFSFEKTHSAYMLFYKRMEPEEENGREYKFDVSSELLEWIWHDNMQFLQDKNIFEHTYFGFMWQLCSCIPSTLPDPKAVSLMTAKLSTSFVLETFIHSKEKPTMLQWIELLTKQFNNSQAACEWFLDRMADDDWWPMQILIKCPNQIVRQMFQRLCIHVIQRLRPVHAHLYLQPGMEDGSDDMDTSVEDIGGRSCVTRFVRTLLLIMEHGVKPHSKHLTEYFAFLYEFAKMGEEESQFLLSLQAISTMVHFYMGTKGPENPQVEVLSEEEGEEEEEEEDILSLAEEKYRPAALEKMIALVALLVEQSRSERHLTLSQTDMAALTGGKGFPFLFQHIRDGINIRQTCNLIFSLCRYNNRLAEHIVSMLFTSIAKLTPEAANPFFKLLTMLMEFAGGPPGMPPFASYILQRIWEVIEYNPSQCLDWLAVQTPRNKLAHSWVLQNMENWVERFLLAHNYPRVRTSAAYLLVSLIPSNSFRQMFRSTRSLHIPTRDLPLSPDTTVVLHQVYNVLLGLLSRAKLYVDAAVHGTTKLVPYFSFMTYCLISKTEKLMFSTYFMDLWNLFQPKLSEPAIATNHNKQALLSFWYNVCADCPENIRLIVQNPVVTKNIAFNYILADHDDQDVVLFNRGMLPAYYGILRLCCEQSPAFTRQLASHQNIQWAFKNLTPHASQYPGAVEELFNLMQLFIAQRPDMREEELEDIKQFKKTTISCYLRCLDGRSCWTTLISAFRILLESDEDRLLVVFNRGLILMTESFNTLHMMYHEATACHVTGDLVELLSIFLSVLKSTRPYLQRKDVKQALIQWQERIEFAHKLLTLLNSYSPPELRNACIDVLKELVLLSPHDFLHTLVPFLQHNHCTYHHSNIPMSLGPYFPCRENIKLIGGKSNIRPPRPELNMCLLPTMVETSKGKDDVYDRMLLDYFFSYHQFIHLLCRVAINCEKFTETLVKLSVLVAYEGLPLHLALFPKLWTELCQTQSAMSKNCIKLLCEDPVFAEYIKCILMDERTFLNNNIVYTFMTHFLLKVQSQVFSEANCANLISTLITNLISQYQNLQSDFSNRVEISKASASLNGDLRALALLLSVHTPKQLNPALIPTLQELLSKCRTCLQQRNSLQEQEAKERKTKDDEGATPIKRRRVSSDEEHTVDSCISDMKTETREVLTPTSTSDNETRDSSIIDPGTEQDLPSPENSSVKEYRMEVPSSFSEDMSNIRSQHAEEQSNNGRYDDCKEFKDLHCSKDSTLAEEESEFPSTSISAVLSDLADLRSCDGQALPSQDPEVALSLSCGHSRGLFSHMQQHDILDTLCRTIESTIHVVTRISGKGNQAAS

O=C(CCl)N1CCN2C(=O)CCC2C1 (stereo not given)
inactive: USP34 -0.0311 | USP36 0.272 | USP38 0.0868 | USP39 -0.106 | USP4 -0.0639
